About 7,900 targets were measured; listed, in parts, are those with a hit and a random draw of the rest. About 0.6% of all pairs of compound and target were hits. Unmarked numbers belong to inactive results.
Experiments:
Test in all cases: log2 fold change, soluble protein after heating vs DMSO (PISA); higher = thermal stabilisation; K562 cells, 10 uM, 30 min; active = over 0.2 and 3.5 SD of the protein, either way, in both replicates (recomputed)
bafetinib = compound: Cc1ccc(NC(=O)c2ccc(CN3CC[C@H](N(C)C)C3)c(C(F)(F)F)c2)cc1Nc1nccc(-c2cncnc2)n1 [bafetinib]
In short: (§1)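 Soluble protein was defined as the supernatant after 21,000xg for 90 min. It came from K562 cells at 2×10^6 cells/mL given 10 μM compound for 30 min, heated in aliquots for 3 min across 48°C-58°C, pooled, and extracted in PBS with 0.5% NP-40 at 4°C, and was quantified by TMTpro 16plex LC-MS/MS with equalised channel sums. Thermal stability against control samples, from duplicates, is reported as log2 fold change.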

[1] = compound: Cc1cccc(CC(=O)N2CCc3c2ccc(-c2cn(C)c4ncnc(N)c24)c3F)n1
In short: as §1

nilotinib = compound: Cc1cn(-c2cc(NC(=O)c3ccc(C)c(Nc4nccc(-c5cccnc5)n4)c3)cc(C(F)(F)F)c2)cn1 [nilotinib]
In short: as §1

[2] = compound: Cc1nc(Nc2n[nH]c3c2CN(C(=O)N[C@H](CN(C)C)c2ccccc2)C3(C)C)c2sccc2n1
In short: as §1

dasatinib = compound: Cc1nc(Nc2ncc(C(=O)Nc3c(C)cccc3Cl)s2)cc(N2CCN(CCO)CC2)n1 [dasatinib]
In short: as §1

[3] = compound: Cc1ncc(-c2ccnc(Nc3ccc(S(C)(=O)=O)cc3)n2)n1C(C)C
In short: as §1

[4] = compound: Cn1cc(-c2ccc3c(c2)CCN3C(=O)Cc2cccc(C(F)(F)F)c2)c2c(N)ncnc21
In short: as §1

[5] = compound: Cn1cc(-c2ccc3nnc(C(F)(F)c4ccc5ncccc5c4)n3n2)cn1
In short: as §1

tipifarnib = compound: Cn1cncc1[C@@](N)(c1ccc(Cl)cc1)c1ccc2c(c1)c(-c1cccc(Cl)c1)cc(=O)n2C [tipifarnib]
In short: as §1

mubritinib = compound: FC(F)(F)c1ccc(/C=C/c2nc(COc3ccc(CCCCn4ccnn4)cc3)co2)cc1 [mubritinib]
In short: as §1

[6] = compound: NC(=O)Nc1cc(-c2cccc(F)c2)sc1C(=O)N[C@H]1CCCNC1
In short: as §1

[7] = compound: NC(=O)c1cnc(N[C@@H]2CCCC[C@@H]2N)nc1Nc1cccc(-n2nccn2)c1
In short: as §1

[8] = compound: NC1(c2ccc(-c3nc4ccn5c(=O)[nH]nc5c4cc3-c3ccccc3)cc2)CCC1
In short: as §1

[9] = compound: NCC(=O)Nc1ccc(-n2nc(C(F)(F)F)cc2-c2ccc3c(ccc4ccccc43)c2)cc1
In short: as §1

entinostat = compound: Nc1ccccc1NC(=O)c1ccc(CNC(=O)OCc2cccnc2)cc1 [entinostat]
In short: as §1

vorinostat = compound: O=C(CCCCCCC(=O)Nc1ccccc1)NO [vorinostat]
In short: as §1

citarinostat = compound: O=C(CCCCCCNC(=O)c1cnc(N(c2ccccc2)c2ccccc2Cl)nc1)NO [citarinostat]
In short: as §1

silmitasertib = compound: O=C(O)c1ccc2c(c1)nc(Nc1cccc(Cl)c1)c1ccncc12 [silmitasertib]
In short: as §1

[10] = compound: O=C1NC(=O)C(c2cnc3ccccn23)=C1c1cn2c3c(cc(F)cc13)CN(C(=O)N1CCCCC1)CC2
In short: as §1

[11] = compound: c1cc(OCCN2CCCCC2)cc(-c2n[nH]c3ccc(-c4nnc[nH]4)cc23)c1
In short: as §1

Sequence of UniProt P51148 (P51148 whole entry, looked up): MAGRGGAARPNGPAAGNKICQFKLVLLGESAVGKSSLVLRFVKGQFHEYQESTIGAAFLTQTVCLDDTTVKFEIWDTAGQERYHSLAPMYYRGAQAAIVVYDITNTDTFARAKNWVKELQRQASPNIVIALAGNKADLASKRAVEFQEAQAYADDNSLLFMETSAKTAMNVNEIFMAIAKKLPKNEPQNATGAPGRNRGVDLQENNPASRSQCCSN
Sequence of UniProt P49756 (P49756 whole entry, looked up): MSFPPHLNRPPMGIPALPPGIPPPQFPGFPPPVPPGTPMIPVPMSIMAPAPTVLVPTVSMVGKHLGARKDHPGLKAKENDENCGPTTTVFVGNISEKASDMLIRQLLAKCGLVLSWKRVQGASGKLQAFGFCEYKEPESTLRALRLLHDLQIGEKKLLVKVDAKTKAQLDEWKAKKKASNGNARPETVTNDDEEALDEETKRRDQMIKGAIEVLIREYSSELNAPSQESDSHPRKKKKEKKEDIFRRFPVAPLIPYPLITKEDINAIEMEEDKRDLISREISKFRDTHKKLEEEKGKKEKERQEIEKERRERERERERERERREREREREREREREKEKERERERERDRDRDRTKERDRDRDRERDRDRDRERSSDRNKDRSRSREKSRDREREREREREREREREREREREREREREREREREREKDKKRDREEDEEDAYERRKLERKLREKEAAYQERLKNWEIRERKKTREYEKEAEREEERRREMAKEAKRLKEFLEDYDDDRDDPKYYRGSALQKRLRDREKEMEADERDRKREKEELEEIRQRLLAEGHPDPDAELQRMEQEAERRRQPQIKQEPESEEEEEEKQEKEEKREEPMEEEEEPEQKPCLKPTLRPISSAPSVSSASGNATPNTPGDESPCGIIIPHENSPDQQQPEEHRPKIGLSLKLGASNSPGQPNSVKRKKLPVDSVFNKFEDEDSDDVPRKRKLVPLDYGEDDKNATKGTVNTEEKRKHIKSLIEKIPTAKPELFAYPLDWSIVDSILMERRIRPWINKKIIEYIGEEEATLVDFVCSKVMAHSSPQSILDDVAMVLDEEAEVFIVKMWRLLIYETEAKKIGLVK
Sequence of UniProt P52306 (P52306 whole entry, looked up): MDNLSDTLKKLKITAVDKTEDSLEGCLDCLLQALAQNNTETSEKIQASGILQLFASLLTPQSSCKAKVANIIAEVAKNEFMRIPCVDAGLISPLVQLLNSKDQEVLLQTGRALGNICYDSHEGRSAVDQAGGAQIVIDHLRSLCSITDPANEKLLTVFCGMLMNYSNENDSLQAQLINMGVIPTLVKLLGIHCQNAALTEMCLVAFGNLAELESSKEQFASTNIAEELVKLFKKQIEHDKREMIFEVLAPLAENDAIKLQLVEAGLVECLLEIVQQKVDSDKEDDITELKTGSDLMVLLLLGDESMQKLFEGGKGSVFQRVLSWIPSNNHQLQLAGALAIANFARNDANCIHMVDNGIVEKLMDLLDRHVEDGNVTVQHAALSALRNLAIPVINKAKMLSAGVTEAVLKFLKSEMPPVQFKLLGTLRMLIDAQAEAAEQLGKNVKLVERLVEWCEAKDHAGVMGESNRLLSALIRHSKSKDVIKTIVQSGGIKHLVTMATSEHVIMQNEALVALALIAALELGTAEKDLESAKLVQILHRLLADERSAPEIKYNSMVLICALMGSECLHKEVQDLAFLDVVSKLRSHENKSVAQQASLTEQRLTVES
Sequence of UniProt Q9BY42 (Q9BY42 whole entry, looked up): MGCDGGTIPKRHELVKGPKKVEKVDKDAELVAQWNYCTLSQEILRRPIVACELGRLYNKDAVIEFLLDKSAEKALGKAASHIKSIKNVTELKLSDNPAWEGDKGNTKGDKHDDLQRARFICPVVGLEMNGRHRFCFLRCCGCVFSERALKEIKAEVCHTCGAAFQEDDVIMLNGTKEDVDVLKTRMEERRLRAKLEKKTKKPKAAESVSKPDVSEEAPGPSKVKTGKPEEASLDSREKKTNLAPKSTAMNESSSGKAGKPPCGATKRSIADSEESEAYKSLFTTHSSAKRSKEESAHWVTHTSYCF
Sequence of UniProt Q9NW64 (Q9NW64 whole entry, looked up): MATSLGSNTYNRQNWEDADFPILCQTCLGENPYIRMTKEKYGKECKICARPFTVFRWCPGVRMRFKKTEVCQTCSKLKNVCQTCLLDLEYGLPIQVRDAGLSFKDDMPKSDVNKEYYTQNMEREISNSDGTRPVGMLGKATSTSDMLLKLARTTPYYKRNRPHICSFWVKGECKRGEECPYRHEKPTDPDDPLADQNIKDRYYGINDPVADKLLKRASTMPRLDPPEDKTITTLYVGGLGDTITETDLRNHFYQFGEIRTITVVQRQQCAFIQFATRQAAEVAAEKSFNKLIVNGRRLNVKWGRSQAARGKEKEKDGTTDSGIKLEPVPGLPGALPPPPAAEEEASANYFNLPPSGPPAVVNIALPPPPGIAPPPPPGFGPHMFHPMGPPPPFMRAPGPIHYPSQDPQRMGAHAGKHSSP
Sequence of UniProt Q01974 (Q01974 whole entry, looked up): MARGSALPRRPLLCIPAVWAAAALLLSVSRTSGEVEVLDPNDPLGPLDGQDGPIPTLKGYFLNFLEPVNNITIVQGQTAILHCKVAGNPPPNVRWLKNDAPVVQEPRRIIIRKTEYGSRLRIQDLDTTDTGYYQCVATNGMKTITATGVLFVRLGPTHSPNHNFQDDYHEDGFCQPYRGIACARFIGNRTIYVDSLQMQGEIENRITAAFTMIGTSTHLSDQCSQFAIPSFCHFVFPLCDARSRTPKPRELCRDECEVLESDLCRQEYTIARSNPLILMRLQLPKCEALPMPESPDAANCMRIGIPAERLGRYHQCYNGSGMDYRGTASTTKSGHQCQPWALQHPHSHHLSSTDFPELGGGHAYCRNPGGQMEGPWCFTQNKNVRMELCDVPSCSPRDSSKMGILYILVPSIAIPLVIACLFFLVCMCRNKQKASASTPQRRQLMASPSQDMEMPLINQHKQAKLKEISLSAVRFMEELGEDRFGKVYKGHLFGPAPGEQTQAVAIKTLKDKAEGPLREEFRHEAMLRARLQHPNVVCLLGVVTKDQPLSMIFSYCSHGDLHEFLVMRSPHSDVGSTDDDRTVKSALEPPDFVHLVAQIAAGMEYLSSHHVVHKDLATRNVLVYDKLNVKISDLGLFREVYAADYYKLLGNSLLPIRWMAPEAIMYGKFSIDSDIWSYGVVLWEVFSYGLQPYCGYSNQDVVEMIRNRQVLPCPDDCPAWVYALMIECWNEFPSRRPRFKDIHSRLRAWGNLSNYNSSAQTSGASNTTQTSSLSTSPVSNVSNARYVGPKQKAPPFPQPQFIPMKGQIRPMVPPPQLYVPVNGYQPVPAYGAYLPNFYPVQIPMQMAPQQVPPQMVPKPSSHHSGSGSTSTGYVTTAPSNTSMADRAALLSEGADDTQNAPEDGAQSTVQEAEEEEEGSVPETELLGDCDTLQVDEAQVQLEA
Sequence of UniProt Q13546 (Q13546 whole entry, looked up): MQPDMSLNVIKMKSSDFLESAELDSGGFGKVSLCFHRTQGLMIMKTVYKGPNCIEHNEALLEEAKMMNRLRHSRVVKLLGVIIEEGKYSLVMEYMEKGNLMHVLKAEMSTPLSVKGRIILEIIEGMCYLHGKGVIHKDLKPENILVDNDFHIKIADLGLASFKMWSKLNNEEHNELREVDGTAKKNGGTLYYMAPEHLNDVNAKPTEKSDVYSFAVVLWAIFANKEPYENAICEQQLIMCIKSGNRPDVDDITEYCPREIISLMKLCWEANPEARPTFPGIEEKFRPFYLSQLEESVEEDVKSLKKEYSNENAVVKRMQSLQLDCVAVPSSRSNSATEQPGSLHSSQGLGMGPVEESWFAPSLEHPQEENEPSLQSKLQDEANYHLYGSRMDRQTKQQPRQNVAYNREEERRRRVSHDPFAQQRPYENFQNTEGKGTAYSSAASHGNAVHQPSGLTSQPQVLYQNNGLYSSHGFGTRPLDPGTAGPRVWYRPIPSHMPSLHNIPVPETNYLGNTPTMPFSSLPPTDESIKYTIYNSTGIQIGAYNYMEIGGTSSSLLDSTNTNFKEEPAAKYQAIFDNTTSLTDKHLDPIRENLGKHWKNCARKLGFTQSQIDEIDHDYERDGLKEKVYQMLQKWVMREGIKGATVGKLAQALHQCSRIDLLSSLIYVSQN
Sequence of UniProt Q92930 (Q92930 whole entry, looked up): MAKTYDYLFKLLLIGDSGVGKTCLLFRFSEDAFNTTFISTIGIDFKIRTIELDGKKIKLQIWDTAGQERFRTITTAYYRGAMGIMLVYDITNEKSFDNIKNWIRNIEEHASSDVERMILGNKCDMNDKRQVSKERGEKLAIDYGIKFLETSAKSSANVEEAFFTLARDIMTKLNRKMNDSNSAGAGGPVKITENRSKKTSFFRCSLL
Sequence of UniProt Q9BVS4 (Q9BVS4 whole entry, looked up): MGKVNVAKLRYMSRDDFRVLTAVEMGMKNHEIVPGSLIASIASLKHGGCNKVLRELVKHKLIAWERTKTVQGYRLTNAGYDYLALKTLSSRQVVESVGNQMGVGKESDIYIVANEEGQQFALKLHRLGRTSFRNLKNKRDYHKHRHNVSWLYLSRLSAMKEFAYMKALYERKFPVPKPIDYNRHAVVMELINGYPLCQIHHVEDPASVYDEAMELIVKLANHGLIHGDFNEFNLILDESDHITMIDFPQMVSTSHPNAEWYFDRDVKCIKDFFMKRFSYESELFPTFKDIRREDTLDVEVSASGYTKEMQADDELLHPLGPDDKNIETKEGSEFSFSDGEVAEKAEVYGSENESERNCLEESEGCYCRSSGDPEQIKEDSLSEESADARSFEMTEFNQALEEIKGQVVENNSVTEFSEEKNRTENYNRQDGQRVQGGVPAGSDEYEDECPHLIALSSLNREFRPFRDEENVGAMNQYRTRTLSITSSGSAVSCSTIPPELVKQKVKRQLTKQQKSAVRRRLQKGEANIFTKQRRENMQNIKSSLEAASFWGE

Target	log2 fold change (bafetinib)	log2 fold change [1]	log2 fold change (nilotinib)	log2 fold change [2]	log2 fold change (dasatinib)	log2 fold change [3]	log2 fold change [4]	log2 fold change [5]	log2 fold change (tipifarnib)	log2 fold change (mubritinib)	log2 fold change [6]	log2 fold change [7]	log2 fold change [8]	log2 fold change [9]	log2 fold change (entinostat)	log2 fold change (vorinostat)	log2 fold change (citarinostat)	log2 fold change (silmitasertib)	log2 fold change [10]	log2 fold change [11]
RBM22 (UniProt Q9NW64)	-0.085	0	-0.019	-0.051	-0.07	0.024	-0.133	-0.071	0.008	-0.048	-0.027	-0.004	0.032	-0.049	-0.008	-0.009	-0.038	0.119	-0.063	-0.043
RAP1GDS1 isoform 5 (UniProt P52306)	0.097	0.07	-0.077	-0.105	-0.083	0.042	-0.005	0.03	-0.041	0.026	-0.059	-0.069	-0.181	-0.117	0.027	0.119	0.2	0.087	-0.049	-0.002
RIOK2 (UniProt Q9BVS4)	0.27	0.003	0.094	0.202	0.013	0.231	-0.041	-0.067	-0.003	0.014	-0.008	0.351 (active)	0.04	0.027	-0.041	-0.044	-0.067	0.018	0.086	-0.071
RIPK1 (UniProt Q13546)	0.209	1.12 (active)	-0.007	-0.196	0.197	1.18 (active)	1.49 (active)	-0.052	-0.121	-0.089	0.037	-0.06	-0.092	-0.009	0.088	-0.014	-0.006	0.025	0.205	0.047
RPS5 (UniProt P46782)	0.2	0.002	0.046	0.178	0.069	-0.035	-0.122	-0.08	0.042	0.007	0.035	0.105	0.153	0.133	-0.043	0	-0.052	-0.07	0.094	-0.12
SDCBP (UniProt O00560)	-0.229	0.038	0.015	-0.021	-0.12	0	-0.076	-0.058	0.018	0.025	-0.027	-0.017	-0.207	-0.189	0.007	0.063	-0.014	0.073	0.028	-0.08
RAB5C isoform 2 (UniProt P51148)	-0.005	-0.021	0.019	-0.019	0.014	-0.003	0.043	-0.027	0.006	0.031	0.092	0.041	0.017	0.051	0.007	-0.001	-0.004	-0.009	0.049	-0.028
RAVER1 (UniProt E9PAU2)	-0.155	0	-0.091	-0.319	-0.309	-0.299	0.155	0.011	-0.351	0.134	-0.063	-0.35	-0.1	-0.32	0.211	0.207	0.166	-0.022	-0.244	-0.088
RBM25 (UniProt P49756)	-0.067	-0.066	-0.012	-0.03	-0.049	-0.129	-0.044	-0.096	0.068	0.049	0	0.007	-0.058	-0.025	0.031	0.067	0.015	0.019	0.005	-0.053
ROR2 (UniProt Q01974)	0.024	0.052	0.009	-0.105	-0.124	0.063	0.043	-0.041	0.03	0.029	-0.007	-0.01	-0.03	-0.04	0.004	0.003	0.078	-0.027	0.012	-0.151
RTF2 (UniProt Q9BY42)	-0.074	-0.001	-0.045	-0.125	-0.012	0.039	-0.071	-0.039	-0.065	-0.047	-0.134	0.012	0.124	-0.081	-0.023	-0.062	0.133	0.133	-0.189	0.028
SAMSN1 isoform 3 (UniProt Q9NSI8)	-0.049	0.04	-0.036	-0.169	-0.09	0.02	0.029	0.037	-0.015	0.048	-0.06	-0.067	-0.067	-0.028	0.099	0.009	0.06	0.063	-0.073	-0.025
RAB8B (UniProt Q92930)	-0.008	0.085	0.059	-0.036	0.015	-0.043	0.031	-0.016	-0.088	-0.062	0.203	0.017	-0.053	0.2	0.116	0.073	0.03	-0.049	-0.013	0.093
RAC1 (UniProt P63000)	0.184	-0.017	0.073	0.045	0.007	0.048	0.024	-0.037	0.106	0.026	0.093	0.043	0.018	0.051	0.047	0.084	-0.087	-0.078	0.065	0.146
SH3GLB2 (UniProt Q9NR46)	-0.029	0.044	-0.051	-0.15	-0.147	-0.066	0.006	-0.1	-0.091	0.098	-0.105	-0.13	-0.163	0.004	0.069	0.081	0.059	0.015	-0.028	-0.13
RMC1 (UniProt Q96DM3)	-0.043	0.072	-0.032	-0.047	-0.063	-0.082	0.03	-0.016	0.045	0.012	-0.026	-0.141	-0.384 (active)	-0.039	0.048	0.017	0.04	0.025	-0.036	-0.045
